Results: PubChem BioAssay (EPA / NIEHS)
Active and inactive are the calls of the source. Rule for the calls: active = hit-call score of the fitted dose curve at least 0.9, where 1 is the maximum; inactive = score below 0.9.

Assay: CCTE_Shafer_MEA_acute_cross_correlation_HWHM: CCTE's Neural Acute Assay for Cross Correlation at Half Width at Half Maximum, Shafer Lab (AID 2284026)
Protocol: CCTE_Shafer_MEA_acute assay is conducted using Axion Biosystems 48 well microelectrode array (MEA) plates and Maestro recording system. Each well of the MEA plate contains a grid of 16 microelectrodes embedded in the culture surface. Electrically active cells, such as neurons, can be cultured over the electrodes, and electrical activity in these cells can be recorded extracellularly. The spontaneous firing of neurons is captured from each electrode on a microsecond timescale providing both temporally and spatially precise data. […] The CCTE_Shafer_MEA_acute assay uses primary cultures of rat cortical neurons. As these cultures mature over time, neural networks develop functional activity and form cohesive networks in which electrical activity can be highly coordinated. Baseline 40-minute recordings are made on days post-plating 13 or 15, followed by a secondary 40-minute recording after chemical exposure.CCTE_Shafer_MEA_acute_cross_correlation_HWHM is a component of the CCTE_Shafer_MEA_acute assay. It measures the distance along the x-axis (phase lag) from the left half maximum height to the center of the cross-correlogram of action potential firing during a recording in a microelectrode array (MEA) using Axion Biosystems Maestro 768 channel amplifier with the AxIS adaptive spike detector. Smaller values indicate a narrower correlogram (greater synchrony). The recordings before and after chemical treatment are used to calculate a percent change in the half width at half maximum of the cross-correlogram in each well.Data from the assay component CCTE_Shafer_MEA_acute_cross_correlation_HWHM was analyzed into 1 assay endpoint. This assay endpoint, CCTE_Shafer_MEA_acute_cross_correlation_HWHM, was analyzed in the negative analysis fitting direction relative to DMSO as the negative control and baseline of activity. Using a type of functional reporter, gain or loss-of-signal activity can be used to understand electrical activity.
Spontaneous activity in the cortical cultures was recorded using an Axion Biosystems Maestro 768 channel amplifier and Axion Integrated Studios (AxIS) v1.8 (or later) software. The amplifier recorded from all channels simultaneously (gain = 1200 x; sampling rate = 12.5 kHz/channel): raw signals were filtered with a Butterworth band-pass filter (300-5000 Hz), which filters out slower local field potentials leaving only fast potentials, i.e., "spikes", arising from extracellular currents associated with action potentials (Pine 2006; Wheeler and Nam 2011). On-line spike detection of filtered signals was conducted with the AxIS adaptive spike detector, using a threshold of 8x the root mean squared (rms) noise on each channel. Any electrodes with rms noise levels greater than 5 uV were grounded (e.g., no data were recorded). Once grounded, an electrode was grounded for the duration of the experiment. All recordings were conducted at 37 C. Wells were deemed usable if on the day of the exposure >/= 10 electrodes were active (defined as >/= 5 spikes/min). On DIV 13 or 15, a minimum of three wells from one cortical culture preparation were treated with each compound (0.03-40 uM). Prior to recording baseline activity, each mwMEA plate was placed in the Maestro at 37 C and allowed to sit for 20 min while firing rates stabilized. Baseline activity (40 min) was recorded before the addition of each compound. An additional 40 min of spontaneous activity was recorded in the presence of each compound. Changes in network parameters relative to baseline were assessed following compound treatment.

SMILES	outcome	AC50
COc1cc(C=O)ccc1OC(=O)C(C)C	inactive	
CN(C)C(=N)N=C(N)N	inactive	
NCCNCCN	inactive	
CCCCCCCCC=O	inactive	
OC1OC[C@@H](O)[C@H](O)[C@H]1O (stereo partly specified)	inactive	
C=C[Si](OCC)(OCC)OCC	inactive	
Nc1cc([N+](=O)[O-])ccc1O		24.4 µM (active)
C[C@H]1C[C@@H]2[C@H]([C@@H](O)C[C@@]3(C)[C@H]2CC[C@]3(O)C(=O)CO)[C@@]2(C)C=CC(=O)C=C12	inactive	
CC(=O)OCCC(C)CC(C)(C)C (stereo unspecified)	inactive	
Cc1cc(C2(c3cc(C)c(O)cc3C)OS(=O)(=O)c3ccccc32)c(C)cc1O	inactive	
CC[Si](OC(C)=O)(OC(C)=O)OC(C)=O	inactive	
CC(C)(COC(=O)c1ccccc1)COC(=O)c1ccccc1	inactive	
CC(=O)[C@H]1CC[C@H]2[C@@H]3CC=C4C[C@@H](O)CC[C@]4(C)[C@H]3CC[C@]12C	inactive	
C=CCOC(=O)CCC1CCCCC1	inactive	
CCC(=O)OCc1ccccc1	inactive	
OC[C@H]1O[C@H](O[C@]2(CCl)O[C@H](CCl)[C@@H](O)[C@@H]2O)[C@H](O)[C@@H](O)[C@H]1Cl	inactive	
